# Assay results as given in ChEMBL document CHEMBL1857833, “Screening and optimization of specific chemical series against human African Trypanosomiasis (HAT)”.
# Values joined by “and” are separate entries in the source; they are usually repeats but may differ in a detail not shown here. Equal values may be shown once. In all, about 4,400 compounds went through this assay and about 390 (8.9%) showed an effect of 50% or more. The full list was thinned out, with strong results kept by preference.
# System: Trypanosoma brucei
# Assay: DNDI: Inhibition of Human African Trypanosomiasis, SBRI 427, in vitro at 2 ug.mL-1
# Assay type: functional
row,SMILES,% inhibition
1,CN(Cc1cccnc1)/C(=N\O)c1ccc(Oc2ccc3ccccc3c2)nc1,9%
2,Cc1cc(C)cc(CN/C(=N\O)c2ccc(Oc3cc(C)cc(C)c3)nc2)c1,-3%
3,COc1cccc(-c2nc(CN(C)CCC#N)co2)c1,4%
4,Cc1cccc(CNCc2coc(-c3ccc(O)cc3)n2)c1,-10%
5,Cc1ccc(/C(=N/O)NCCN2CCOCC2)c(Oc2cccc3ccccc23)n1,-6%
6,Cc1ccc(/C(=N/O)n2ccnc2C)c(OCC(F)(F)F)n1,21%
7,FC(F)(F)c1ccc(-c2nc(CN3CCN(c4ncccn4)CC3)co2)cc1,4%
8,CC(C)(C)CNCc1coc(-c2ccc(Cl)cc2Cl)n1,14%
9,CN(CC#N)Cc1coc(-c2cccs2)n1,-11%
10,CCOc1cccc(-c2nc(CNCc3cccc(OC)c3)co2)c1,-5%
11,CCN(CCNCc1coc(-c2ccccc2Br)n1)c1cccc(C)c1,-30%
12,COc1ccc(-c2nc(CN(C)c3ccc(OC)cc3)co2)cc1,6%
13,Cc1cccc(-c2nc(CNCc3ccc(C(C)(C)C)cc3)co2)c1,-9%
14,CC1CC(C)CN(/C(=N\O)c2ccnc(Oc3cccc(F)c3)c2)C1 (configuration not stated),-1%
15,O/N=C(\NC1CCCCC1)c1ccc(Oc2ccc3ccccc3c2)nc1,77%
16,Cc1cn(/C(=N\O)c2ccc(C)nc2Oc2cccc(F)c2)cn1,0%
17,CCC(C)(C)N/C(=N\O)c1ccc(Oc2cc(C)cc(C)c2)nc1,95%
18,O/N=C(/c1ccc(Oc2cccc3c2CCCC3)nc1)N1CCN(c2ccccc2)CC1,9%
19,CCOc1ccc(Oc2cc(/C(=N/O)NC3CCCCC3)ccn2)cc1,51%
20,CC(C)N1CCN(/C(=N\O)c2cccnc2Oc2cccc(C(F)(F)F)c2)CC1,101%
21,CCOc1ccccc1-c1nc(CNC(C)c2ccccc2)co1 (configuration not stated),-8%
22,Brc1ccccc1-c1nc(CN(Cc2ccccn2)Cc2ccccn2)co1,9%
23,CCC(CC)N/C(=N\O)c1cccnc1Oc1ccc(OC)cc1,100%

row,SMILES,% inhibition
1,Fc1ccc(-c2nc(CNC34C[C@H]5C[C@@H](C3)C[C@@H](C4)C5)co2)cc1,58%
2,COc1cc(C)ccc1Oc1nc(C)ccc1/C(=N/O)Nc1ccc(C(C)C)cc1,8%
3,Cc1cccc(-c2nc(CNC34C[C@H]5C[C@@H](C3)C[C@@H](C4)C5)co2)c1,35%
4,CSc1ccccc1Oc1ncccc1/C(=N/O)NCC1CC1,99%
5,COc1cc(-c2nc(CN(C)CCc3ccccn3)co2)cc(OC)c1OC,-7%
6,CCOc1cccc(-c2nc(CN3CCN(c4cc(C)nc5ccccc45)CC3)co2)c1,11%
7,Cc1cc(C)cc(CN/C(=N\O)c2ccc(C)nc2Oc2ccc(C)cc2C)c1,18%
8,Cc1cc(Oc2ccc(/C(=N/O)NCC3CC3)cn2)cc(C(C)C)c1,97%
9,CCOc1ccccc1-c1nc(CN2CCCCC2)co1,-1%
10,CC1CN(Cc2coc(-c3ccc(C(F)(F)F)cc3)n2)CC(C)O1 (configuration not stated),12%
11,COC(=O)C1CCN(Cc2coc(-c3ccc(O)cc3)n2)CC1,-3%
12,Cc1ccc(Oc2cc(/C(=N/O)N3CCN(c4ccc(F)cc4)CC3)ccn2)c2c1CCC2,31%
13,COc1ccc(CNCc2coc(-c3ccccc3C)n2)c(OC)c1,5%
14,COc1ccc(Oc2ncccc2/C(=N/O)NCc2ccccc2C)cc1,85%
15,Cc1ccc(/C(=N/O)NC2CCCC2)c(Oc2ccc(F)cc2)n1,23%
16,Brc1ccc(-c2nc(CN3CCCCCC3)co2)cc1,72%
17,Cc1ccc(Oc2ncccc2/C(=N/O)NCc2ccccc2)cc1,12%
18,Cc1ccc(/C(=N/O)NCC(C)C)c(Oc2ccc3ccccc3c2)n1,13%
19,Cc1cc(C)cc(Oc2ccc(/C(=N/O)N3CCN(C4CCCC4)CC3)cn2)c1,0%
20,Cc1cc(C)cc(CN/C(=N\O)c2cccnc2Oc2ccc3ccccc3c2)c1,70%
21,Cc1ccc(Oc2cc(/C(N)=N/O)ccn2)c2c1CCC2,16%
22,O/N=C(\NCc1cccs1)c1cccnc1OCC1CCCCC1,-4%
23,O/N=C(\Nc1ccccc1)c1ccc(Oc2ccc3ccccc3c2)nc1,-7%

row,SMILES,% inhibition
1,Fc1ccc(-c2nc(Cn3ncc4c3CCCC4)co2)cc1,1%
2,COc1ccc(CN/C(=N\O)c2ccc(Oc3cccc(OC)c3)nc2)cc1,10%
3,Cc1ccc(/C(=N/O)N(C)C2CCN(C)CC2)c(Oc2cccnc2)n1,9%
4,COc1cccc(CNCc2coc(-c3ccccc3C)n2)c1,15%
5,O/N=C(\NCC1CCCCC1)c1ccc(Oc2ccc(-n3ccnc3)cc2)nc1,78%
6,COc1ccc(Oc2ncccc2/C(=N/O)N(C)Cc2ccco2)cc1,-11%
7,FC(F)(F)c1ccc(-c2nc(Cn3ccnc3)co2)cc1,-3%
8,CC(C)c1cccc(Oc2cc(/C(=N/O)NC3CCc4ccccc43)ccn2)c1 (configuration not stated),4%
9,Oc1ccc(-c2nc(CNC3C[C@H]4CC[C@@H]3C4)co2)cc1 (some centres not stated),11%
10,Cc1ccc(/C(=N/O)NCC2CCCO2)c(Oc2ccc(F)c(Cl)c2)n1 (configuration not stated),42%
11,c1coc(-c2nc(CN3CCCc4ccccc43)co2)c1,18%
12,CCN(CC)CCNCc1coc(-c2cccc(C)c2)n1,26%
13,COc1cc(C)ccc1Oc1nc(C)ccc1/C(=N/O)NC(C)C,29%
14,Cc1cc(C)cc(Oc2ccc(/C(=N/O)N3CCCCC3)cn2)c1,6%
15,C#CC(CC)(CC)NCc1coc(-c2ccc(OC)cc2)n1,-8%
16,CCN(Cc1ccccc1)Cc1coc(-c2cccc(OC)c2)n1,-7%
17,O/N=C(\NC1CC1)c1ccc(Oc2ccc3oc4ccccc4c3c2)nc1,82%
18,CCCCN(C)Cc1coc(-c2ccc(OC)cc2)n1,9%
19,COc1ccc(CN/C(=N\O)c2ccc(Oc3ccc(Cl)cc3)nc2)cc1,6%
20,CCN(Cc1ccccc1)Cc1coc(-c2ccccc2)n1,9%
21,O/N=C(/c1ccnc(Oc2cccc(F)c2)c1)N1CCCCCC1,3%
22,C=CCN(Cc1coc(-c2ccc(C)cc2)n1)C1CCCC1,16%
23,COc1ccc(CNCc2coc(-c3ccc(C(C)(C)C)cc3)n2)c(OC)c1,69%

row,SMILES,% inhibition
1,C#CC1(NCc2coc(-c3ccccc3Cl)n2)CCCCC1,-12%
2,Cc1cccc(-c2nc(CNCc3ccncc3)co2)c1,-16%
3,COCCN/C(=N\O)c1ccnc(Oc2ccc(OC)cc2)c1,41%
4,COc1ccc(Oc2cc(/C(=N/O)NCC(C)(C)C)ccn2)cc1,92%
5,Cc1cccc(Oc2nc(C)ccc2/C(=N/O)N2CCN(c3ccc(F)cc3)CC2)c1,12%
6,CC1CCC(N/C(=N\O)c2ccc(Oc3c(F)c(F)cc(F)c3F)nc2)CC1 (configuration not stated),17%
7,CC1CC(C)CN(/C(=N\O)c2ccnc(Oc3ccc(Cl)cc3)c2)C1 (configuration not stated),67%
8,Oc1ccc(-c2nc(CNCc3ccccc3)co2)cc1,1%
9,Cc1ccc(Oc2ncccc2/C(N)=N/O)c2c1CCC2,9%
10,CC(C)(C)c1ccc(CNCc2coc(-c3ccc(O)cc3)n2)cc1,36%
11,Clc1ccccc1-c1nc(CN2CCN(c3ncccn3)CC2)co1,-3%
12,Fc1cccc(-c2nc(CN3CCN(c4cccc(Cl)c4)CC3)co2)c1,17%
13,FC(F)(F)c1cccc(CNCc2coc(-c3ccc(Cl)cc3Cl)n2)c1,-2%
14,O/N=C(\NCc1cccnc1)c1cccnc1Oc1ccc2ccccc2c1,-6%
15,Cc1ccc(/C(=N/O)NCCC2CCCN2C)c(Oc2ccc3oc4ccccc4c3c2)n1 (configuration not stated),13%
16,CC1CCCN1/C(=N\O)c1cccnc1Oc1ccc(F)cc1 (configuration not stated),2%
17,CC(C)(C)COc1ncccc1/C(=N/O)N1CCCC1,0%
18,C=CCc1ccc(Oc2nc(C)ccc2/C(=N/O)N2CCN(CC=C)CC2)c(OC)c1,68%
19,O/N=C(/c1cccnc1Oc1ccccc1F)N1CCCCC1,23%
20,Cc1ccc(/C(=N/O)NC2CCCC2)c(Oc2cc(Cl)ccc2Cl)n1,100%
21,CCOc1cccc(-c2nc(CN(C)C3CCN(Cc4ccccc4)C3)co2)c1 (configuration not stated),-2%
22,COCC(C)N/C(=N\O)c1ccc(Oc2ccc3ccccc3c2)nc1 (configuration not stated),76%
23,CCC(NCc1coc(-c2ccc(OC)cc2)n1)c1ccccc1 (configuration not stated),12% and 8%

row,SMILES,% inhibition
1,Cc1cc(C)cc(Oc2ccc(/C(=N/O)NC3CCC(C)CC3)cn2)c1 (configuration not stated),82%
2,CN(Cc1cccnc1)/C(=N\O)c1ccnc(Oc2cccc(F)c2)c1,2%
3,CCCCC(CC)CNCc1coc(-c2ccc(Br)cc2)n1 (configuration not stated),-12%
4,CCC(CC)N/C(=N\O)c1ccnc(Oc2ccc(OC)cc2)c1,97%
5,Clc1ccccc1-c1nc(CNC(Cc2ccccc2)c2ccccc2)co1 (configuration not stated),-20%
6,CC(C)c1ccc(Oc2ccc(/C(N)=N/O)cn2)cc1,23%
7,O/N=C(\NCC1CCCCC1)c1ccnc(Oc2ccc(Cl)cc2)c1,98%
8,CCCCCCC(C)NCc1coc(-c2ccc(O)cc2)n1 (configuration not stated),52%
9,COc1cccc(-c2nc(CNCc3ccc(C(C)(C)C)cc3)co2)c1,5%
10,Cc1ccc(Oc2cc(/C(=N/O)N3CC(C)CC(C)C3)ccn2)c(C)c1 (configuration not stated),22%
11,Fc1ccc(N2CCN(Cc3coc(-c4ccc(Cl)cc4Cl)n3)CC2)cc1,14%
12,CCOc1ccc(-c2nc(CN(C)c3ccccc3)co2)cc1,-8%
13,Cc1ccccc1CN/C(=N\O)c1ccnc(Oc2cccc3cccnc23)c1,43%
14,CCOc1ccccc1Oc1ncccc1/C(=N\O)NCc1ccncc1,0%
15,CCOc1ccccc1CN/C(=N\O)c1cccnc1Oc1ccc(Cl)cc1,87%
16,COc1cccc(-c2nc(CN3CCN(c4ccccc4OC)CC3)co2)c1,-9%
17,CCCCN(C)Cc1coc(-c2cccs2)n1,15%
18,Cc1cccc(Oc2nc(C)ccc2/C(N)=N/O)c1,-4%
19,Cc1ccc(Oc2ccc(/C(=N/O)NCc3cccs3)cn2)c(C)c1,21%
20,COc1ccc(CCN(C)Cc2coc(-c3ccc(O)cc3)n2)cc1OC,-29%
